The list is not random: actives were taken first. Their share in the collection is about 0.96%.
Rtt109 Vps75 – blocks Candida albicans Rtt109/Vps75 acetyltransferase activity; Q5AAJ8; purified Rtt109/Vps75, ThioGlo CoA-SH fluorescence, 4 h; inhibition, % at 34.9 µM; actives 0.16% (n = 330,000);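 active means inhibition of at least 50% in every replicate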
Target sequence (Q5AAJ8 whole entry, looked up): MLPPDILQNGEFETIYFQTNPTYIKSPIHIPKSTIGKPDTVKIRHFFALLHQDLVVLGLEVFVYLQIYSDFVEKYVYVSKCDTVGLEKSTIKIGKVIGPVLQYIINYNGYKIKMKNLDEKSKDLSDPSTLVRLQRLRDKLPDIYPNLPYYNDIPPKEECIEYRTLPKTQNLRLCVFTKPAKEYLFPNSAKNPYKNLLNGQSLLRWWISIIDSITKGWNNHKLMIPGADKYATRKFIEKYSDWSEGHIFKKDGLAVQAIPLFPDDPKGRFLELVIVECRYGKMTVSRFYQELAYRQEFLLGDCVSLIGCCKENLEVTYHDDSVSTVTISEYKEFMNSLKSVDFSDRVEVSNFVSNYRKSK
DAGLB inh – diacylglycerol lipase beta (human) inhibition; Q8NCG7; inhibition, % at 5.17 µM; HEK293T DAGLB membrane lysate, EnzChek fluorogenic substrate; actives 0.059% (n = 340,000); in the data active means inhibition above about 34%;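 further: 0% = enzyme with vehicle and 100% = wells lacking enzyme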
V-ATPase pH – alters yeast V-ATPase proton transport; S. cerevisiae, pHLuorin cytosolic pH fluorescence; response, % at 10 µM; actives 0.37% (n = 350,000); AID 504577; in the data active means response mostly above about 7.3%, no sharp cut-off; inactive means mostly below about 5.4%; further: actives read high
HDAC3 inh – inhibitors of human histone deacetylase 3; inhibition, % at 8.3 µM; actives 0.15% (n = 320,000); O15379; recombinant HDAC3, fluorogenic peptide/trypsin coupled, fluorescence; in the data active means inhibition above about 26%, passing the limit was not always enough
MIN6 prolif-1 – induces beta-cell replication in MIN6 cells. proliferation, % at 10 µM. MIN6 cells proliferation, ATPlite luminescence, 48 h; cells starved in 0.2% serum; 100% = growth in 10% serum. actives 0.29% (n = 330,000);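 active means compounds whose signal lies at least 3.5 SD above the mean of all wells on their plate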;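 further: 0% = DMSO-treated cells in low-serum medium and 100% = 10% serum control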
MIN6 prolif-2 – MIN6 beta-cell replication induction, confirmed; 920 tested, under 10 active; proliferation increase, % at 50 µM; MIN6 beta-cell proliferation, ATPlite luminescence, 48 h; cells kept in 0.2% serum; scaled between 0.2% and 10% serum; AID 463095; shares compounds with MIN6 prolif-1;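 active means proliferation increase above 40% at any of the four tested concentrations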
* marks the source's active call; other numbers are inactive results; u = inconclusive; x = not tested or not shown.

SMILES	Rtt109 Vps75	DAGLB inh	V-ATPase pH	HDAC3 inh	MIN6 prolif-1	MIN6 prolif-2
CC1(c2ccc3c(c2)OCO3)NC(=O)N(CC(=O)Nc2ccccc2[N+](=O)[O-])C1=O (stereo not given)	-0.3	-0.8	1.2	x	14.0*	-0.4
O=S(=O)(NC1CCN(Cc2ccccc2)CC1)c1ccc2ccccc2c1	9.6	-4.0	1.5	5.0	-2.7	x
CCCCN1C2=C(C(=O)CC(C)(C)C2)C(c2ccccc2)C2=C1c1ccccc1C2=O (stereo not given)	1.7	4.3	-1.9	-2.3	8.2*	-0.7
O=C(O)c1ccc2c(=O)n(-c3ccccc3)c(=S)[nH]c2c1	1.7	-0.8	2.2	2.3	2.5	x
Cn1nc(C(=O)OCC(=O)Nc2sccc2C(N)=O)c2ccccc2c1=O	-2.4	-4.9	-1.6	x	-1.4	x
Nc1ccc[n+](Cc2ccccn2)c1	-8.9	-1.8	3.3	1.3	4.9*	1.1
CCn1c(SCC(=O)Nc2ccc(OC)c(OC)c2)nnc1-c1cccs1	0.5	-4.1	4.0	-4.5	1.7	x
COc1ccc(OC)c(NC(=O)CCn2cccc2)c1	4.0	0.8	-1.9	-16.1	7.5*	-1.3
O=C(O)c1cc(-c2ccccc2Cl)n(-c2ccc(F)cc2)n1	5.8	3.3	-0.6	-6.0	8.0*	-1.7
CC[C@]12c3[nH]c4cc(-c5ccco5)ccc4c3CCN1C(=O)[C@@H](CC(=O)NCc1ccco1)C[C@@H]2C(=O)N1CCN(C(=O)c2ccco2)CC1	-16.2	0.9	1.8	x	x	x
CCOc1ccccc1Nc1cc2n(c(=O)n1)CCc1cc(OC)c(OC)cc1-2	x	1.4	4.8	12.1	12.1*	-0.7
CC(=O)N1N=C(c2ccccc2)CC1c1cccc([N+](=O)[O-])c1 (stereo not given)	-1.2	1.8	2.5	0.0	-3.0	x
O=C(Nc1nc2n(n1)C(c1ccc(Cl)cc1)CC(c1ccc(Cl)cc1)N2)c1ccco1 (stereo not given)	x	x	x	2.4	-6.0	x
COc1ccc(C(=O)N=C2SC3CS(=O)(=O)CC3N2Cc2ccc(OC)c(OC)c2)cc1 (stereo not given)	2.2	0.5	-1.8	0.9	10.8*	-2.3
Cc1cccc(C)c1OCC(=O)Nn1c(COc2ccccc2)nc2ccccc2c1=O	-0.3	-1.5	5.8	7.9	18.7*	2.6
O=C(c1cccc2ccccc12)n1nnc2ccccc21	x	x	x	10.7	10.2*	-6.2
CC(C)(C)c1nnc(NC(=O)Nc2ccc(Cl)cc2)s1	16.6	-8.4	-0.3	2.5	-2.7	x
Cc1ccc(C)c(S(=O)(=O)/N=C2\C=C(NS(=O)(=O)c3ccccc3)C(=O)c3ccccc32)c1	7.5	27.5	-0.6	1.2	-3.8	x
COc1cc(NC(=O)CN(c2ccc(C)cc2)S(=O)(=O)c2c(C)n[nH]c2C)cc(OC)c1	10.9	-1.7	-1.9	4.6	0.0*	-6.2
CC1(C)Cc2cccc(OCC(=O)Nc3ccccc3F)c2O1	-4.2	-13.5	-5.4	1.2	14.7*	-4.7
CCOC(=O)c1c(C)[nH]c(C)c1C(=O)COC(=O)[C@@H](NC(=O)c1ccccc1OCC)C(C)C	1.2	-3.8	-0.1	2.2	7.4*	-5.5
CC(NC(=O)CN1C(=O)NC2(CCCCCCC2)C1=O)c1ccccc1 (stereo not given)	-7.2	-0.2	-4.8	-97.2	9.5*	-0.1
COc1cc(C(=O)OCC(=O)NC2CCCCCC2)ccc1OCC(C)C	-2.2	-6.4	2.6	10.2	11.4*	-0.7
COCCNC(=O)C(c1ccc(F)cc1)N(Cc1cccs1)C(=O)CCC(=O)Nc1ccccn1 (stereo not given)	-10.4	-0.4	2.8	-1.6	5.5*	-2.3
CCOC(=O)Cn1c(=O)n(Cc2ccco2)c(=O)c2ccc(C(=O)NC3CCCC3)cc21	-2.9	0.4	-1.4	u	12.5*	-1.0
CCCCNC(=O)Nc1nnc(C(C)(C)C)s1	-0.6	-0.8	2.4	2.3	5.1*	0.8
CC(=O)Nc1ccc(NC(=O)C(C)OC(=O)/C=C/c2ccc3c(c2)OCO3)cc1 (stereo not given)	3.0	1.7	3.3	-0.9	0.3	x
Cc1nc(-c2ccccc2)cc(=O)[nH]1	-4.1	-0.7	-2.1	-0.8	0.4	x
CSc1ccccc1NC(=O)CN(Cc1ccc(Cl)cc1)S(C)(=O)=O	2.0	1.4	0.7	1.5	5.0*	-5.6
